Assay results taken from paper PMC5540273 (PLoS ONE, 2017).

What follows are compounds tested on LYN. Conditions: concentration: 1 μM, replicates: in singlicate; n = 1.
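Further: KINOMEscan kinase panel screen.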

| SMILES | %Inh [%] |
| --- | --- |
| Cn1cncc1C(=O)NC1CCN(c2ccnc(Nc3ccc(F)cc3)n2)C1 (centres unmarked) [GSK1379717] | 0 |
| CC(C)c1cc(-c2ccc3c(N)n[nH]c3c2)nc(N)n1 [GSK2250882] | 0 |
| COc1cccc(CNC(=O)NC2CCN(c3ccnc(Nc4ccc(F)cc4)n3)C2)c1 (centres unmarked) [GSK1379723] | 0 |
| Cc1ccc(-c2nc(Nc3ccncc3)c3ccccc3n2)s1 [GSK189015] | 0 |
| Nc1nccc(-c2c(-c3ccc(F)cc3)ncn2C2CCN(Cc3ccccc3)CC2)n1 [SB-219980] | 0 |
| COc1cccc(C2=C(Nc3cc(Cl)c(O)c(Cl)c3)C(=O)NC2=O)c1 [SB-390767] | 0 |
| Cc1ccc(NC(=O)Nc2ccc(Cl)c(C(F)(F)F)c2)cc1-c1ccc(C(=O)Nc2ccncc2)cc1 [GSK1398470] | 42 |
| COc1ccc(Nc2nccc(N3CCC(NC(=O)c4cc5ccccc5s4)C3)n2)cc1 (centres unmarked) [GSK1379738] | 0 |
| Cc1ccc(NC(=O)c2ccc(Cl)cc2)cc1-c1ccc(C(=O)Nc2ccncc2)cc1 [GSK1398467] | 30 |
| FC(F)(F)c1ccccc1-c1cc(-c2c[nH]nc2-c2ccccn2)ccn1 [GW679396] | 0 |
| CNc1cc(-c2ccc3c(N)n[nH]c3c2)nc(N)n1 [GSK2224810] | 0 |
| Cc1nccc(-c2c(-c3ccc(F)cc3)ncn2CCCN2CCOCC2)n1.Cl [SB-282975] | 9 |
| CS(=O)(=O)CCNCc1nc(-c2ccc3ncnc(Nc4ccc(OCc5ccccc5)c(Cl)c4)c3c2)cs1.Cl [GW582764] | 0 |
| CS(=O)(=O)CCNCc1nc(-c2ccc3ncnc(Nc4ccc5c(cnn5Cc5ccccc5)c4)c3c2)cs1.Cl.Cl [GW569716] | 0 |
| Cc1ccccc1Cn1ccn2c(=O)cc(N3CCOCC3)nc12 [GSK2269905] | 0 |
| CNc1nc(-c2ccc3c(N)n[nH]c3c2)cc(N2C[C@@H](C(=O)Nc3ccccc3)CC[C@H]2C)n1 [GSK2298859] | 0 |
| Cc1ccc(NC(=O)Nc2ccccc2)cc1-c1ccc(C(=O)Nc2ccncc2)cc1 [GSK1398471] | 66 |
| COc1ccc(Nc2nccc(N3CCC(NC(=O)C(C)c4ccc(Cl)cc4)CC3)n2)cc1 (centres unmarked) [GSK1379812] | 0 |
| O=C(Nc1n[nH]c2nc(-c3ccco3)c(Br)cc12)C1CCN(Cc2ccccc2)C1.O=C(O)[C@H](O)[C@@H](O)C(=O)O (centres unmarked) [SB-742034] | 2 |

| SMILES | %Inh [%] |
| --- | --- |
| COc1ccc(CSc2nnc(-c3ccc4ncsc4c3)o2)cc1C(F)(F)F | 0 |
| COc1nccc(-c2c(-c3ccc(F)cc3)ncn2CCCN2CCOCC2)n1 [SB-282852] | 0 |
| CSc1ccc(-c2nc3n(c2-c2ccncc2)CCC3)cc1 [SKF-105561] | 8 |
| CC(C)c1ccc(O)cc1Nc1ccnc2ccc(C(F)(F)F)cc12 [GW482059] | 0 |
| c1ccc(-c2ccnc3[nH]ccc23)cc1 [SB-693578] | 0 |
| O=C(Nc1n[nH]c2cc(-c3ccsc3)ccc12)C1CC1 [SB-732932] | 4 |
| Fc1ccc(-c2nn3cccc(F)c3c2-c2ccncc2)cc1 [GW475620] | 6 |
| CNC(=O)c1ccc(C)c(-n2c(C)cc(OCc3ccc(F)cc3F)c(Br)c2=O)c1 | 1 |
| CCCCc1nn2ncccc2c1-c1ccnc(NC2CC2)n1 [GW684374] | 0 |
| CC(=O)c1c(C)c2cnc(Nc3ccc(N4CCNCC4)cn3)nc2n(C2CCCC2)c1=O | 0 |
| COC(=O)C(NC(=O)NC1CCN(c2ccnc(Nc3ccc(F)cc3)n2)C1)c1ccccc1 (centres unmarked) [GSK1379712] | 7 |
| O=c1cc(N2CCOCC2)nc2n(Cc3ccccc3F)ccn12 [GSK2297428] | 0 |
| COc1ccc(CSc2nnc(-c3ccc4nccn4c3)o2)cc1C(F)(F)F | 7 |
| COc1cccc(NC(=O)Nc2ccc(C)c(-c3ccc(C(=O)Nc4ccncc4)cc3)c2)c1 [GSK1398474] | 97.9 |
| O=C1NC(=O)C(c2ccc(Cl)cc2)=C1Nc1ccc(O)cc1 [SB-340867] | 8 |
| COC(=O)c1cccc(NC(=O)NC2CCN(c3ccnc(Nc4ccc(OC)cc4)n3)C2)c1 (centres unmarked) [GSK1379746] | 0 |
| Cc1c(Cn2c3ccccc3n3c(=O)cc(N4CCOCC4)nc23)cccc1C(F)(F)F [GSK2306394] | 0 |
| Nc1cccc(-c2ccc3c(N)n[nH]c3c2)n1 [GSK2192730] | 0 |

What follows are compounds tested on T1, LZK. Conditions: concentration: 1 μM, replicates: in singlicate; n = 1.
T1 construct: gene MAP3K13

| SMILES | %Inh [%] |
| --- | --- |
| Cn1cncc1C(=O)NC1CCN(c2ccnc(Nc3ccc(F)cc3)n2)C1 (centres unmarked) [GSK1379717] | 0 |
| CC(C)c1cc(-c2ccc3c(N)n[nH]c3c2)nc(N)n1 [GSK2250882] | 0 |
| COc1cccc(CNC(=O)NC2CCN(c3ccnc(Nc4ccc(F)cc4)n3)C2)c1 (centres unmarked) [GSK1379723] | 0 |
| Cc1ccc(-c2nc(Nc3ccncc3)c3ccccc3n2)s1 [GSK189015] | 0 |
| Nc1nccc(-c2c(-c3ccc(F)cc3)ncn2C2CCN(Cc3ccccc3)CC2)n1 [SB-219980] | 0 |
| COc1cccc(C2=C(Nc3cc(Cl)c(O)c(Cl)c3)C(=O)NC2=O)c1 [SB-390767] | 0 |
| Cc1ccc(NC(=O)Nc2ccc(Cl)c(C(F)(F)F)c2)cc1-c1ccc(C(=O)Nc2ccncc2)cc1 [GSK1398470] | 0 |
| COc1ccc(Nc2nccc(N3CCC(NC(=O)c4cc5ccccc5s4)C3)n2)cc1 (centres unmarked) [GSK1379738] | 23 |
| Cc1ccc(NC(=O)c2ccc(Cl)cc2)cc1-c1ccc(C(=O)Nc2ccncc2)cc1 [GSK1398467] | 3 |
| FC(F)(F)c1ccccc1-c1cc(-c2c[nH]nc2-c2ccccn2)ccn1 [GW679396] | 11 |
| CNc1cc(-c2ccc3c(N)n[nH]c3c2)nc(N)n1 [GSK2224810] | 18 |
| Cc1nccc(-c2c(-c3ccc(F)cc3)ncn2CCCN2CCOCC2)n1.Cl [SB-282975] | 0 |
| CS(=O)(=O)CCNCc1nc(-c2ccc3ncnc(Nc4ccc(OCc5ccccc5)c(Cl)c4)c3c2)cs1.Cl [GW582764] | 36 |
| CS(=O)(=O)CCNCc1nc(-c2ccc3ncnc(Nc4ccc5c(cnn5Cc5ccccc5)c4)c3c2)cs1.Cl.Cl [GW569716] | 42 |
| Cc1ccccc1Cn1ccn2c(=O)cc(N3CCOCC3)nc12 [GSK2269905] | 0 |
| CNc1nc(-c2ccc3c(N)n[nH]c3c2)cc(N2C[C@@H](C(=O)Nc3ccccc3)CC[C@H]2C)n1 [GSK2298859] | 20 |
| Cc1ccc(NC(=O)Nc2ccccc2)cc1-c1ccc(C(=O)Nc2ccncc2)cc1 [GSK1398471] | 0 |
| COc1ccc(Nc2nccc(N3CCC(NC(=O)C(C)c4ccc(Cl)cc4)CC3)n2)cc1 (centres unmarked) [GSK1379812] | 36 |
| O=C(Nc1n[nH]c2nc(-c3ccco3)c(Br)cc12)C1CCN(Cc2ccccc2)C1.O=C(O)[C@H](O)[C@@H](O)C(=O)O (centres unmarked) [SB-742034] | 0 |

| SMILES | %Inh [%] |
| --- | --- |
| COc1ccc(CSc2nnc(-c3ccc4ncsc4c3)o2)cc1C(F)(F)F | 0 |
| COc1nccc(-c2c(-c3ccc(F)cc3)ncn2CCCN2CCOCC2)n1 [SB-282852] | 0 |
| CSc1ccc(-c2nc3n(c2-c2ccncc2)CCC3)cc1 [SKF-105561] | 45 |
| CC(C)c1ccc(O)cc1Nc1ccnc2ccc(C(F)(F)F)cc12 [GW482059] | 0 |
| c1ccc(-c2ccnc3[nH]ccc23)cc1 [SB-693578] | 11 |
| O=C(Nc1n[nH]c2cc(-c3ccsc3)ccc12)C1CC1 [SB-732932] | 52 |
| Fc1ccc(-c2nn3cccc(F)c3c2-c2ccncc2)cc1 [GW475620] | 0 |
| CNC(=O)c1ccc(C)c(-n2c(C)cc(OCc3ccc(F)cc3F)c(Br)c2=O)c1 | 0 |
| CCCCc1nn2ncccc2c1-c1ccnc(NC2CC2)n1 [GW684374] | 0 |
| CC(=O)c1c(C)c2cnc(Nc3ccc(N4CCNCC4)cn3)nc2n(C2CCCC2)c1=O | 89 |
| COC(=O)C(NC(=O)NC1CCN(c2ccnc(Nc3ccc(F)cc3)n2)C1)c1ccccc1 (centres unmarked) [GSK1379712] | 18 |
| O=c1cc(N2CCOCC2)nc2n(Cc3ccccc3F)ccn12 [GSK2297428] | 0 |
| COc1ccc(CSc2nnc(-c3ccc4nccn4c3)o2)cc1C(F)(F)F | 18 |
| COc1cccc(NC(=O)Nc2ccc(C)c(-c3ccc(C(=O)Nc4ccncc4)cc3)c2)c1 [GSK1398474] | 0 |
| O=C1NC(=O)C(c2ccc(Cl)cc2)=C1Nc1ccc(O)cc1 [SB-340867] | 0 |
| COC(=O)c1cccc(NC(=O)NC2CCN(c3ccnc(Nc4ccc(OC)cc4)n3)C2)c1 (centres unmarked) [GSK1379746] | 34 |
| Cc1c(Cn2c3ccccc3n3c(=O)cc(N4CCOCC4)nc23)cccc1C(F)(F)F [GSK2306394] | 0 |
| Nc1cccc(-c2ccc3c(N)n[nH]c3c2)n1 [GSK2192730] | 0 |
